Source: PubChem BioAssay (several laboratories)
LGR2 inh – inhibitors of bursicon-induced Drosophila LGR2 receptor cAMP signaling | HEK293 LGR2, CRE-luciferase, bursicon-stimulated, 4 h | inhibition, % at 9.99 µM | 380,000 compounds, 0.35% hits | AID 720647;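 active means drop in luminescence signal, shown as inhibition above about 50% in the replicate tests, limit read from the data, passing the limit was not always enough; inconclusive means probably only some replicates passing the limit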;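 further: agonist challenge used bursicon conditioned medium at about half maximal strength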
NCOA1 inh – inhibitors of human steroid receptor coactivator 1 (SRC1) | Q15788 | HEK293 GAL4-SRC1 luciferase reporter, luminescence | inhibition, % at 3.6 µM | 360,000 compounds, 0.12% hits | AID 588354;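 active means inhibition above the campaign mean plus 3 SD, with each screening campaign given its own cutoff, cut at about 60% in these data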;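 further: 0% = DMSO treated cells and 100% = gossypol at 36 µM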
SRC3 inh – inhibitors of human steroid receptor coactivator 3 (SRC3); Q9Y6Q9; HEK293 GAL4-SRC3 luciferase reporter, luminescence; inhibition, % at 3.6 µM; 360,000 compounds, 0.17% hits; AID 588352;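 active means inhibition above a per-campaign cutoff, the mean of all compounds plus 3 SD, cut at about 60% in these data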;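 further: 0% = DMSO-treated cells and 100% = gossypol-treated cells at 36 µM; higher means less SRC3-driven luciferase light from the GAL4 reporter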
LRH-1 inv ag – inverse agonists of human LRH-1 (NR5A2) | O00482 | HEK293T StAR-luciferase reporter, LRH-1 transfected, 24 h | inhibition, % at 3.6 µM | 360,000 compounds, 0.13% hits | AID 602396;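 active means inhibition above the mean inhibition of all tested compounds plus 3 SD, cut at about 73% in these data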;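 further: 0% = DMSO wells and 100% = reporter-only cells lacking LRH-1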
NCOA2 inhibitor – inhibits human steroid receptor coactivator 2; Q15596; HEK293 GAL4-SRC2 luciferase reporter, luminescence; inhibition, % at 9 µM; 370,000 compounds, 0.17% hits; AID 651957;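 active means inhibition above the mean inhibition of all tested compounds plus 3 SD, set per campaign, cut at about 52% in these data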;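 further: 0% = DMSO treated cells and 100% = cells given Gossypol at 36 µM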
The depositor's hits bear a star; u = inconclusive; x = not tested or not shown; ! = a repeat was not active. Most compounds without a hit are left out; they make up all but 0.48% or so of the library.

SMILES	LGR2 inh	NCOA1 inh	SRC3 inh	LRH-1 inv ag	NCOA2 inhibitor
COc1ccc(S(=O)(=O)Nc2cccc3c2O[C@@H](CN(C)S(=O)(=O)c2cccs2)[C@H](C)CN([C@@H](C)CO)C3=O)cc1	2	x	x	x	x
CN(C)c1ccc(Nc2nc(N)c3ccccc3n2)cc1	89*	-53	-62	-112	-24
C[C@@H]1CN([C@@H](C)CO)S(=O)(=O)c2ccc(C#CC3CCCC3)cc2O[C@@H]1CN(C)C(=O)c1cccc(F)c1	4	x	x	x	x
CNC[C@H]1Oc2cc(-c3ccccc3F)ccc2S(=O)(=O)N([C@@H](C)CO)C[C@@H]1C	-14	x	x	x	x
C=CCSc1nc2ccccc2n1C(=O)/C=C/c1cc(OC)c(OC)c(OC)c1	96*	-7	36	-28	6
COc1cc(/C=N/NS(=O)(=O)c2ccc(C)cc2)ccc1OCc1cccc(C(=O)O)c1	80*	-114	-135	-327	-44
C(=N\Nc1nc2ccccc2[nH]1)/c1cccc2cccnc12	33	-11	62*	64	2
C[C@H]1CN([C@@H](C)CO)C(=O)c2cc(C3=CCCC3)cnc2O[C@H]1CN(C)C(=O)C1CC1	-2	x	x	x	x
Cc1ccc(-c2cnc3c(c2)C(=O)N([C@@H](C)CO)C[C@H](C)[C@@H](CN(C)C(=O)c2cccnc2)O3)cc1	-4	x	x	x	x
Cc1c(CCC(=O)N[C@@H](C)C(=O)O)c(=O)oc2cc3oc4c(c3cc12)CCCC4	-45	9	1	5	67*
CN(C)c1ccc(N=Nc2ccc(C(=O)O)cc2)cc1	-49	-14	5	-111	10
COc1cc(/C=N/NS(=O)(=O)c2ccc3ccccc3c2)ccc1OCc1ccc(C(=O)O)cc1	82*	-168	-126	-236	-82
C[C@@H]1CN([C@@H](C)CO)C(=O)Cc2cc(NC(=O)CCC(F)(F)F)ccc2O[C@@H]1CN(C)C(=O)Nc1ccc(F)cc1	8	x	x	x	x
CN(C)C(=O)[C@@H]1[C@@H](CO)[C@@H]2Cn3c(cccc3=O)[C@@H]2N1C(=O)NC1CCCC1	-7	x	x	x	x
O=C(Nc1nc2ccc(F)cc2s1)C1=COCCO1	63*	-61	-43	-72	12
CC(C)OC(=O)CCCCCN1C(=O)CSC1=S	x	-1	-18	17	-7
CC1(C)CC(=O)C=C(NC2=CC3OC(c4ccccc4)OCC3OC2=O)C1 (centres undefined)	86*	-10	-13	-41	5
CN(C)c1ccc(C=c2c3ccccc3n3c2cc(-c2ccc(Cl)cc2)[n+]3C)cc1	29	6	68*	74*	-28
CO[C@@H]1CN(C)C(=O)c2cc(NC(=O)CC(F)(F)F)ccc2OC[C@H](C)N(C(C)=O)C[C@@H]1C	5	x	x	x	x
Cc1ccccc1/C=N/Nc1nc2ccccc2[nH]1	-59	-45	-55	-81	-26
Cc1c(CCC(=O)N2CCC(C(=O)O)CC2)c(=O)oc2cc3oc4c(c3cc12)CCCC4	-40	-4	-53	-6	63*
Cn1nnnc1Sc1ncnc2scc(-c3ccsc3)c12	74*	11	28	21	48
CCN(CC(=O)Nc1ccc(NC(C)=O)cc1)C(=O)/C=C/c1cn(-c2ccccc2)nc1-c1cccs1	23	2	3	23	-3
O=C(C[C@@H]1C=C[C@@H](NC(=O)C2CCOCC2)[C@@H](CO)O1)Nc1ccccc1	34	x	x	x	x
O=C(CCCc1c[nH]c2ccccc12)NCCc1c[nH]c2ccccc12	2	-7	-2	20	6
SMILES	LGR2 inh	NCOA1 inh	SRC3 inh	LRH-1 inv ag	NCOA2 inhibitor
CCCc1nc2c(=O)n(C)c(=O)nc-2n(C)n1	102*	87*	90*	89*	67*
COc1cccc(/C=N/Nc2ccc([N+](=O)[O-])cn2)c1O	67*	-32	56	-36	30
O=C(Nc1ccc([N+](=O)[O-])cc1)Nc1ccc(N2CCOCC2)c2nonc12	67*	11	-3	-1	-9
COc1ccc(S(=O)(=O)N(C)C[C@H]2OCCCC[C@H](C)Oc3ccc(NC(=O)c4ccncc4)cc3C(=O)N([C@H](C)CO)C[C@H]2C)cc1	5	x	x	x	x
O=C(Nc1ccccc1C(=O)O)c1ccccc1	x	-34	-78	-47	-12
C[C@H](CO)N1C[C@H](C)[C@H](CN(C)C(=O)Nc2ccc(C(F)(F)F)cc2)Oc2c(NC(=O)CCCCCC(=O)Nc3ccccc3N)cccc2C1=O	4	x	x	x	x
Cc1ccc(-n2c(O)c(C=Nc3cc(C)on3)c3ccccc3c2=O)c(C)c1	x	54	67*	22	3
Cc1cc(C)nc(SCc2ccc(C(=O)N/N=C/c3cccc(O)c3O)cc2)n1	11	24	66*	-6	33
CCCC(=O)NC(c1ccccc1)c1ccc2cccnc2c1O (centres undefined)	x	19	26	11	34
C=C1C(=O)[C@@]23[C@H](O)C[C@@H]4C(C)(C)CC[C@H](O)[C@@]4(C)[C@@H]2CC[C@@H]1[C@H]3O	59*	44	35	38	60*
CCCC(=O)NC(c1ccc(OC)cc1)c1ccc2cccnc2c1O (centres undefined)	25	20	62*	13	20
O=C(NC1CCC1)[C@H]1[C@H](CO)[C@H]2Cn3c(ccc(-c4ccncc4)c3=O)[C@H]2N1CCc1ccccc1	-2	x	x	x	x
COc1ccc(Nc2ncnc3ccc(Br)cc23)cc1OC	x	61*	47	10	x
COc1ccc(S(=O)(=O)N[C@H]2C=C[C@H](CC(=O)NCc3ccccc3F)O[C@H]2CO)cc1	1	x	x	x	x
Cc1cc(C)nc(Nc2cccc(Cl)c2)n1	-5	-21	-10	-3	-12
CN1CCN(C(=O)c2ccc(-c3cccs3)s2)CC1	x	-99	-121	-116	-50
O=C1CCCC/C1=C/Nc1cccc(C(F)(F)F)c1	-5	-16	0	-23	-7
COCC(=O)N1[C@@H]2Cn3c(ccc(-c4ccccc4)c3=O)[C@H]1[C@@H](C(=O)NCc1ccccn1)[C@@H]2CO	4	x	x	x	x
CC(C)NC(=O)Nc1ccc2c(c1)C(=O)N([C@@H](C)CO)C[C@@H](C)[C@@H](CN(C)C(=O)Cc1ccccc1)OCCCC[C@H](C)O2	-2	x	x	x	x
O=C1C=CC(=C(c2ccc(O)cc2)c2ccc(O)cc2)C=C1	58*!	59	53	81*	41
CCCCCN=Cc1c(C)[nH]n(-c2nc3ccccc3s2)c1=O	60*	-71	-72	-148	-48
COc1ccc(CC(=O)NCc2nnc(SCC(=O)Nc3nccs3)n2-c2ccccc2)cc1	18	10	-8	8	-18
C[C@H](CO)N1C[C@H](C)[C@H](CN(C)S(C)(=O)=O)OCCCC[C@H](C)Oc2ccc(NC(=O)Nc3ccc(C(F)(F)F)cc3)cc2C1=O	-1	x	x	x	x
O=C(Nc1ccc(N2CCN(c3ncccc3C(F)(F)F)CC2)nc1)c1cccs1	92*	24	35	17	4
Cn1nnnc1Sc1ncnc2scc(-c3ccc(C#N)cc3)c12	88*	3	32	22	37
CCCCC(=O)NC(c1ccco1)c1cc(Cl)c2cccnc2c1O (centres undefined)	30	18	33	22	-22
CN1CCN(C(=O)C[C@H]2CC[C@@H]3[C@H](COC[C@@H](O)CN3S(=O)(=O)c3cccc(Cl)c3)O2)CC1	-3	x	x	x	x
CCCCOc1cc(NCc2ccccc2)c2ncn(C(C)C)c2c1	68*	6	0	11	10
